Results filed as inconclusive are left out. Calls of active or inactive are those of the source. Calls follow the shape of the dose curve; as a rule, active = well fitted curve in the direction sought with a large enough effect; inconclusive = small, poorly fitted or top-dose-only effect, or another doubt; inactive = no such curve, though single readings can be large or run the other way.
Target: Protein phosphatase 1D (Homo sapiens) (UniProt O15297)
Assay: Rhodamine-PBP qHTS Assay for Modulators of WT P53-Induced Phosphatase 1 (WIP1) (AID 1347425)
Settings: recombinant WIP1, Rhodamine-PBP phosphate fluorescence, real-time; series mostly up to 57.5 µM
Text: Assay Provider (PI): Nathan Coussens Ph.D.
National Center for Advancing Translational Sciences (NCATS), Rockville, MD
National Institute of Health (NIH), Bethesda, Maryland
WT P53-Induced Phosphatase 1 (WIP1) is a member of the magnesium-dependent serine/threonine protein phosphatase (PPM) family and is induced by P53 in response to DNA damage. In several human cancers, the WIP1 protein is overexpressed, which is generally associated with a worse prognosis. Although WIP1 is an attractive therapeutic target, no potent, selective, and bioactive small-molecule modulator with favorable pharmacokinetics has been reported. Phosphatase enzymes are among the most challenging targets for small molecules because of the difficulty of achieving both modulator selectivity and bioavailability. Another major obstacle has been the availability of robust and physiologically relevant phosphatase assays that are suitable for high-throughput screening.
Here, we describe two orthogonal biochemical WIP1 activity assays that utilize phosphopeptides from native WIP1 substrates. We optimized a RapidFire MS assay to quantify the enzymatically dephosphorylated peptide reaction product in a 384-well format. Additionally, a redshifted Rhodamine-PBP fluorescence assay was optimized in a 1,536-well format to enable real-time WIP1 activity measurements through the detection of the orthogonal reaction product, Pi. We validated these two optimized assays by quantitative high-throughput screening against the National Center for Advancing Translational Sciences (NCATS) Pharmaceutical Collection and used secondary assays to confirm and evaluate inhibitors identified in the primary screen.
SEQUENCE No. (e.g., 1, 2, 3, etc.); […] (e.g., Cells, Incubation, Reagent, etc.); VALUE; DESCRIPTION
1; Reagent; 3 uL; WIP1 (6.7 nM), Rh-PBP (13.3 uM), columns 1-48
3; Library Compounds; 23 nL; NCATS Pharmaceutical Collection, column 5-48
4; Control Compounds; DMSO in column 2, GSK2830371 (57.5 uM, final) in 3-fold serial dilutions in column 3, GSK2830371 (1.15 uM, final) in column 4
5; Time; 1 hr; incubation
6; Detection; fluorescence (f0); ViewLux, excitation filter = 525 nm, emission filter = 598 nm
7; Reagent; 1 uL; VEPP-pS-QETFS (40 uM), columns 2-48
8; Detection; fluorescence (f1); ViewLux, excitation filter = 525 nm, emission filter = 598 nm
NOTES (numbers refer to sequence above)
1 & 2; Black medium binding Greiner 1536-well plates (# 789176-F); assay buffer: 50 mM Tris-HCl pH 7.5, 30 mM MgCl2, 1mM TCEP, 0.1 mM EGTA, 75 ug/mL BSA; dispensed with a BioRaptr liquid handler (Beckman Coulter).
3 & 4; Kalypsys pintool (equipped with 1536 pinhead, Wako USA) transfer. Tip wash sequence: DMSO, methanol, 3 sec vacuum dry.
5; Room temperature incubation.
7; VEPPL-pS-QETFS in assay buffer dispensed with a BioRaptr; final reaction conditions: 5 nM WIP1, 10 uM VEPPL-pS-QETFS, 10 uM Rh-PBP, 50 mM Tris-HCl pH 7.5, 30 mM MgCl2, 1 mM TCEP, 0.1 mM EGTA, 75 ug/mL BSA.
8; Measurement taken at 1 min intervals for 11 min. Delta readout = f1 - f0.

Chain of Protein phosphatase 1D (Homo sapiens) (O15297 whole entry, looked up): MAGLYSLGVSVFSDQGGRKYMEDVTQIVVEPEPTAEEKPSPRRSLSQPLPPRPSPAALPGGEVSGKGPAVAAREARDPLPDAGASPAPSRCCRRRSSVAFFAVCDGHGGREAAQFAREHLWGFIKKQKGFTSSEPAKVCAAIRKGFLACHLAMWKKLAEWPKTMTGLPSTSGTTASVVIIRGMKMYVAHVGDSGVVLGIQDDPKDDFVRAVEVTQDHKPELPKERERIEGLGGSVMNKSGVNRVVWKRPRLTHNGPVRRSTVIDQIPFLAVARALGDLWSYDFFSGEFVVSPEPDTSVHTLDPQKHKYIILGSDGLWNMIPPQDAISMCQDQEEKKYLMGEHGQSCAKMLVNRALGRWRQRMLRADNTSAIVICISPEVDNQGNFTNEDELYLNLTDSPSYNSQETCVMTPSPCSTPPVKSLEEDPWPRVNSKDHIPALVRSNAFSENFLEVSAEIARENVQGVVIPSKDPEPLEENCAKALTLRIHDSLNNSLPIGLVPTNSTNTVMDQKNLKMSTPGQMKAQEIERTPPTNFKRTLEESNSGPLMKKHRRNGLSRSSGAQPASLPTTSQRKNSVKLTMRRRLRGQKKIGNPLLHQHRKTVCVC

SMILES | outcome
CC(C)c1cccc(C(C)C)c1O | inactive
CC(Cc1ccccc1)NCCn1cnc2c1c(=O)n(C)c(=O)n2C (stereo not given) | inactive
CN1C(=O)CCS(=O)(=O)C1c1ccc(Cl)cc1 (stereo not given) | inactive
Clc1ccccc1N1CCNCC1 | inactive
NC1=NC(=O)C(c2ccccc2)O1 (stereo not given) | inactive
CC[N+]1(CC)CCC(OC(=O)C(O)(c2ccccc2)c2ccccc2)C1 (stereo not given) | inactive
C=CCN1C[C@H](C)N([C@H](c2ccc(C(=O)N(CC)CC)cc2)c2cccc(OC)c2)C[C@H]1C | inactive
C[C@]12CCC(=O)C=C1CC[C@@H]1[C@@H]2CC[C@]2(C)C(=O)CC[C@@H]12 | inactive
C[C@H](N)C(=O)c1ccccc1 | inactive
C[C@]12CC[C@H]3[C@@H](CC[C@@]45O[C@H]4C(O)=C(C#N)C[C@]35C)[C@H]1CC[C@H]2O | inactive
COc1cccc(C(=O)CCN[C@@H](C)[C@H](O)c2ccccc2)c1 | inactive
C[C@]12CCC(=O)C=C1CC[C@@H]1[C@@H]2CC[C@@]2(C)[C@H]1CC[C@]2(C)O | inactive
COP(=S)(OC)Oc1ccc(SC)c(C)c1 | inactive
CN1C(=O)NC(=O)C(C)(C2=CCCCC2)C1=O (stereo not given) | inactive
CCN[C@@H](C)Cc1ccccc1 | inactive
Clc1cccc(SC2CCNCC2)n1 | inactive
Nc1nc(N)nc(NC2CC2)n1 | inactive
COP(=S)(OC)Oc1cc(Cl)c(Cl)cc1Cl | inactive
COc1ccc2c(c1OC)C(=O)O[C@H]2[C@@H]1c2cc3c(cc2CCN1C)OCO3 | inactive
CN1C(=O)COc2c(C(=O)NC3CN4CCC3CC4)cc(Cl)cc21 (stereo not given) | inactive

SMILES | outcome
CC(=O)NC1CCSC1=O (stereo not given) | inactive
CCC1(c2ccccc2)C(=O)N(COC)C(=O)N(COC)C1=O | inactive
CCN(CCO)CCn1c(Cc2ccccc2)nc2c1c(=O)n(C)c(=O)n2C | inactive
C[N+]1(CCF)[C@@H]2CC[C@H]1CC(OC(=O)C(O)(c1ccccc1)c1ccccc1)C2 (stereo not given in full) | inactive
c1ccc(N2CCNCC2)cc1 | inactive
CCC1(CC)C(=O)C=CNC1=O | inactive
CC(C)c1c(CN(C)C(C)Cc2ccccc2)n(C)n(-c2ccccc2)c1=O (stereo not given) | inactive
O=c1[nH]c2ccccc2n1C1CCNCC1 | inactive
CC(=O)OCC1=C(C(=O)O)N2C(=O)[C@@H](N)[C@H]2SC1 | inactive
CN1CC[C@]23c4c5ccc(O)c4O[C@H]2[C@@H](O)CC[C@H]3[C@H]1C5 | inactive
CCCCCCCCCC(=O)O[C@H]1CC[C@H]2[C@@H]3CCC4=CC(=O)CC[C@@H]4[C@H]3CC[C@]12C | inactive
NC(=O)CS(=O)C(c1ccccc1)c1ccccc1 (stereo not given) | inactive
Nc1ccccc1 | inactive
ClCCN1CCCC1 | inactive
CC(C)NC(C)C | inactive
C[C@]12CC[C@@H]3c4ccc(OC(=O)N(CCCl)CCCl)cc4CC[C@H]3[C@@H]1CC[C@@H]2O | inactive
CC(C)(C)NCC(O)c1ccccc1Cl (stereo not given) | inactive
C=CCC1([C@H](C)CCC)C(=O)NC(=O)NC1=O | inactive
CCCOC(=O)c1cncn1C(C)c1ccccc1 (stereo not given) | inactive
CCOP(=S)(OCC)Oc1ccc2c(C)c(Cl)c(=O)oc2c1 | inactive

Reference: PubChem BioAssay (NCATS)
